Reference: the supplement of paper PMC8975748
Structures can show the parent of a compound that is named as a salt.

Tested on: Saccharomyces cerevisiae BY4741 SeMeCo community
Experiment: z-score of subpopulation abundance vs DMSO median, subpopulation auxotrophic for HLUM; higher = larger share of this subpopulation than in DMSO controls
Conditions: 10 µM; 24 h; SM minimal medium; subpopulation (auxotrophy): HLUM
Method: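 Fluorescent four-plasmid SeMeCo (self-establishing metabolically cooperating S. cerevisiae BY4741 community; plasmids pH-mRuby2, pL-mWasabi, pU-eCFP, pM-TagRFP657) was grown 24 h in minimal SM medium with each Selleck FDA-approved drug at 10 µM in 384-well plates. Cells were fixed and imaged by high-content confocal microscopy. For each auxotrophic subpopulation (and the prototroph), a z-score gives the deviation from the DMSO vehicle-control population median.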

Structure (SMILES) | z-score of subpopulation abundance
Nc1nnc(-c2cccc(Cl)c2Cl)c(N)n1 [Lamotrigine] | 1.58
CC(=O)O[C@]1(C(C)=O)CC[C@H]2[C@@H]3C[C@H](C)C4=CC(=O)CC[C@]4(C)[C@H]3CC[C@@]21C [Medroxyprogesterone acetate] | -0.36
COc1ccc(CN2CCN(C(c3ccc(F)cc3)c3ccc(F)cc3)CC2)c(OC)c1OC [Lomerizine 2HCl] | -0.64
COc1c(N2CCNC(C)C2)c(F)cc2c(=O)c(C(=O)O)cn(C3CC3)c12 (stereo not given) [Gatifloxacin] | -0.38
N#Cc1ccc(Oc2ccc3c(c2)COB3O)cc1 [Crisaborole (AN2728)] | 5.38
COC(=O)C1=C(C)NC(C)=C(C(=O)OCC(C)C)C1c1ccccc1[N+](=O)[O-] (stereo not given) [Nisoldipine] | 1.09
CN1[C@@H](CC(=O)c2ccccc2)CCC[C@H]1C[C@H](O)c1ccccc1 [Lobeline hydrochloride] | 0.01
C[C@]12CCC(=O)C=C1[C@@H]1C[C@@H]1[C@H]1[C@@H]3[C@@H]4C[C@@H]4[C@@]4(CCC(=O)O4)[C@@]3(C)CC[C@@H]12 [Drospirenone] | -0.05
Cc1ccc(-c2cc(C(F)(F)F)nn2-c2ccc(S(N)(=O)=O)cc2)cc1 [Celecoxib] | -0.44
Nc1nc2c(ncn2COC(CO)CO)c(=O)[nH]1 [Ganciclovir] | -0.89
CC1CCc2c(N3CCC(O)CC3)c(F)cc3c(=O)c(C(=O)O)cn1c23 (stereo not given) [Nadifloxacin] | 0.26
CCn1cc(C(=O)O)c(=O)c2cnc(N3CCNCC3)nc21 [Pipemidic acid] | 0.28
Cn1cc(C(=O)[C@@H]2CCc3[nH]cnc3C2)c2ccccc21 [Ramosetron Hydrochloride] | 0.88
C[N+]1(C)[C@@H]2C[C@@H](OC(=O)C(O)(c3cccs3)c3cccs3)C[C@H]1[C@@H]1O[C@@H]12 [Tiotropium Bromide hydrate] | -0.81
O=C(N[C@H](CO)[C@H](O)c1ccc([N+](=O)[O-])cc1)C(Cl)Cl [Chloramphenicol] | 0.45
CCOC(=O)C1=C(C)NC(C)=C(C(=O)OC)C1c1cccc([N+](=O)[O-])c1 (stereo not given) [Nitrendipine] | -1.04
CN1C2CCC1CC(OC(=O)C(O)c1ccccc1)C2 (stereo not given) [Homatropine Bromide] | 0.14
O=C1CN(/N=C/c2ccc(-c3ccc([N+](=O)[O-])cc3)o2)C(=O)N1 [Dantrolene sodium] | 0.72
O=C(CCCN1CCN(c2ccccn2)CC1)c1ccc(F)cc1 [Azaperone] | 0.31
Nc1nc2[nH]cc(CCc3ccc(C(=O)N[C@@H](CCC(=O)O)C(=O)O)cc3)c2c(=O)[nH]1 [Pemetrexed] | -1.01

Structure (SMILES) | z-score of subpopulation abundance
Oc1ccc(C2CNCCc3c2cc(O)c(O)c3Cl)cc1 (stereo not given) [Fenoldopam mesylate] | 1.24
Cc1cnc(NC(=O)C2=C(O)c3ccccc3S(=O)(=O)N2C)s1 [Meloxicam] | -0.98
COc1cc2c(cc1OC)-c1cc3ccc(OC)c(OC)c3c[n+]1CC2 [Palmatine] | 1.87
CC[C@@]1(O)C(=O)OCc2c1cc1n(c2=O)Cc2cc3c(CN(C)C)c(O)ccc3nc2-1 [Topotecan HCl] | -0.39
C[N+]1(C)CCC(=C(c2ccccc2)c2ccccc2)CC1 [Diphemanil Methylsulfate] | -0.18
CCCc1nn(C)c2c(=O)[nH]c(-c3cc(S(=O)(=O)N4CCN(C)CC4)ccc3OCC)nc12 [Sildenafil] | 0.26
CC(=O)O[C@H]1C[C@@H]2CC[C@@H]3[C@H](CC[C@@]4(C)[C@H]3C[C@H]([N+]3(C)CCCCC3)[C@@H]4OC(C)=O)[C@@]2(C)C[C@@H]1N1CCCCC1 [Vecuronium Bromide] | 0.24
CN1[C@@H]2CC[C@H]1C[C@@H](OC(=O)c1c[nH]c3ccccc13)C2 [Tropisetron] | 0.38
Nc1ccc(S(=O)(=O)Nc2ccnn2-c2ccccc2)cc1 [Sulfaphenazole] | 0.07
CC1(C)CC[C@]2(C(=O)O)CC[C@]3(C)C(=CC[C@@H]4[C@@]5(C)CC[C@H](O)C(C)(C)[C@@H]5CC[C@]43C)[C@@H]2C1 [Oleanolic Acid] | 0.12
N/C(=N\N=C\c1ccc(Cl)cc1)N/N=C/c1ccc(Cl)cc1 [Robenidine Hydrochoride] | 18.1
C[C@H](NCc1ccc(OCc2cccc(F)c2)cc1)C(N)=O [Safinamide Mesylate] | 0.33
Clc1ccc(COC(Cn2ccnc2)c2ccc(Cl)cc2Cl)c(Cl)c1 (stereo not given) [Miconazole] | 9.68
COc1ccc2[nH]c([S+]([O-])Cc3ncc(C)c(OC)c3C)nc2c1 (stereo not given) [Omeprazole] | -0.03
CCCCc1oc2ccc(NS(C)(=O)=O)cc2c1C(=O)c1ccc(OCCCN(CCCC)CCCC)cc1 [Dronedarone HCl] | 0
O=C1NC(=O)C(c2ccccc2)(c2ccccc2)N1 [Phenytoin] | -0.04
C[C@@H](NCCCc1cccc(C(F)(F)F)c1)c1cccc2ccccc12 [Cinacalcet HCl] | 1.57
CC[C@H]1OC(=O)C[C@@H](O)[C@H](C)[C@@H](O[C@@H]2O[C@H](C)[C@@H](O)[C@H](N(C)C)[C@H]2O)[C@@H](CCN2C[C@H](C)C[C@H](C)C2)C[C@@H](C)C(=O)/C=C/C(C)=C/[C@@H]1CO[C@@H]1O[C@H](C)[C@@H](O)[C@@H](OC)[C@H]1OC [Tilmicosin] | 0.67
CO/N=C(\C(=O)N[C@@H]1C(=O)N2C(C(=O)O)=C(CSc3nc(C)c(CC(=O)O)s3)CS[C@H]12)c1csc(N)n1 [Cefodizime Sodium] | -0.81
COC(=O)C1=C(C)NC(C)=C(C(=O)OC(C)(C)CN(C)CCC(c2ccccc2)c2ccccc2)C1c1cccc([N+](=O)[O-])c1 (stereo not given) [Lercanidipine hydrochloride] | -0.22
